The results in this text go back to PubChem BioAssay.

Assay [1] addresses Albumin (Bos taurus) (UniProt P02769). As to the kind of experiment: compounds binding labelled BSA control protein – biochemical, small-molecule microarray, Alexa647 label, 635/667 nm fluorescence, artefact control for SMM control protein annotation, profiling panel (AID 1118).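 Also: score merges 667 nm emission intensity and signal-to-noise per printed compound spot.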 Particulars: BSA-A647 binding, fluorescence 635 nm, higher = more signal.
Assay [2] is described as follows: probe aXIP binding to arrayed compounds – biochemical, NeuroSMM set, 635/667 nm fluorescence, primary screen (AID 1119).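 Also: probe is the protein aXip251-270 applied at 1 µg/mL to compound-printed slides; binding of probe to printed compounds measured as 667 nm fluorescence plus signal to noise.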 Conditions: small-molecule microarray; higher = more signal, called active from +8 up or from −8 down unless noted.
Assay [3] in a line: probe aNOTCH3 binding on compound microarray – biochemical, small-molecule microarray, 635/667 nm fluorescence, primary screen (AID 1120).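 Also: probe is a biotin-tagged antibody raised against NOTCH3 rather than NOTCH3 protein; score merges spot fluorescence near 667 nm with spot signal to noise.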 Conditions: higher = more signal; small-molecule microarray, probe aNOTCH3, fluorescence unless noted.
Assay [4] is described as follows: probe aNOTCH2 binding on compound microarray – biochemical, small-molecule microarray, 635/667 nm fluorescence, primary screen (AID 1121).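 Also: score merges feature fluorescence read at 667 nm with its signal to noise.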 Conditions: higher = more signal; small-molecule microarray, probe aNOTCH2, fluorescence unless noted.
Assay [5] has as its target Carbonic anhydrase 2 (Homo sapiens) (UniProt P00918). As to the kind of experiment: compounds binding carbonic anhydrase 2 – biochemical, small-molecule microarray, Alexa647-labelled CAII, profiling panel (AID 1122). Conditions: CAII-A647 binding fluorescence, higher = more signal.
Assay [6] is described as follows: COS7 lysate on small-molecule microarray, probe aHis, 635 nm (AID 1123).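 Also: z-score combines 667nm fluorescence intensity with signal-to-noise per printed compound spot.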 Particulars: higher = more signal; small-molecule microarray, COS7 cell lysate, probe aHis, fluorescence unless noted.
Assay [7] can be described thus: probe aLAP1 signal on lysate-treated microarray – cell lysate, small-molecule microarray, COS7 lysate, primary screen (AID 1124).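 Also: lysate comes from COS7 cells expressing LAP1 and is applied at 0.3 µg/mL; score merges spot fluorescence near 667 nm with signal-to-noise over triplicate slides.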 Particulars: higher = more signal; small-molecule microarray, COS7 cell lysate, probe aLAP1, fluorescence unless noted.
The subject of assay [8] is Sam68 (KHDRBS1). As to the kind of experiment: compounds binding KHDRBS1 protein – biochemical, small-molecule microarray, 635 nm fluorescence, primary screen (AID 1125).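 Also: score merges 667 nm channel intensity with signal to noise over triplicate slides.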 Conditions: higher = more signal.
The subject of assay [9] is Chordin-like protein 2 (CHRDL2). As to the kind of experiment: compounds binding chordin-like 2 – biochemical, small-molecule microarray, 635 nm fluorescence, primary screen (AID 1126).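 Also: printed compound slides probed with Chrdl2 protein at 4 µg/mL for 1 h at 4 C; score merges 667 nm emission intensity with signal to noise over three replicate slides.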 Conditions: fluorescence 635 nm, higher = more signal.
Assay [10] deals with Concanavalin-A (Canavalia ensiformis) (UniProt P02866). As to the kind of experiment: compounds binding concanavalin A lectin – biochemical, small-molecule microarray, Alexa647 label, 635 nm, artefact control for SMM control protein annotation, primary screen (AID 1127).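 Also: z combines 667 nm emission intensity with signal-to-noise across three replicate slides.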 Particulars: ConA-A647 binding fluorescence, higher = more signal.
Concanavalin-A (Canavalia ensiformis), sequence (P02866 whole entry, looked up): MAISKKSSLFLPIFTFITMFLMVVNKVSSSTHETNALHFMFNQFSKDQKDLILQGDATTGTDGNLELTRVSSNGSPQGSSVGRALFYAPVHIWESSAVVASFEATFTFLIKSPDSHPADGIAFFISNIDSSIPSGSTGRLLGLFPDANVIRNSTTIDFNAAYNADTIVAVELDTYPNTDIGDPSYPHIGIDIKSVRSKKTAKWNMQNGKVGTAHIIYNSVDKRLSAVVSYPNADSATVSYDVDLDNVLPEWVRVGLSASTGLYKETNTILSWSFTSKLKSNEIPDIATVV
The nature of assay [11]: compounds binding Alexa647 anti-His antibody – biochemical, small-molecule microarray, 635 nm fluorescence, artefact control for SMM control protein annotation, primary screen (AID 1128).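 Also: score merges feature fluorescence with signal-to-noise for each printed compound spot.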 Particulars: higher = more signal.
Assay [12] concerns Human papillomavirus type 1a E7 protein (residues 1-88). As to the kind of experiment: HPV1a E7 small-molecule binders, primary screen, biochemical, small-molecule microarray, residues 1-88, 635 nm (AID 1129). Conditions: small-molecule microarray binding, fluorescence 635 nm; higher = more signal.
Assay [13] deals with Focal adhesion kinase 1 (Homo sapiens) (UniProt Q05397). As to the kind of experiment: PTK2 protein binding on printed compound slides – biochemical, small-molecule microarray, 635/667 nm fluorescence, BSA, DTT, primary screen (AID 1130).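 Also: composite of spot emission at 667 nm and signal to noise over triplicate slides.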 Conditions: 635 nm fluorescence, higher = more signal.
Focal adhesion kinase 1 (Homo sapiens), sequence (Q05397 whole entry, looked up): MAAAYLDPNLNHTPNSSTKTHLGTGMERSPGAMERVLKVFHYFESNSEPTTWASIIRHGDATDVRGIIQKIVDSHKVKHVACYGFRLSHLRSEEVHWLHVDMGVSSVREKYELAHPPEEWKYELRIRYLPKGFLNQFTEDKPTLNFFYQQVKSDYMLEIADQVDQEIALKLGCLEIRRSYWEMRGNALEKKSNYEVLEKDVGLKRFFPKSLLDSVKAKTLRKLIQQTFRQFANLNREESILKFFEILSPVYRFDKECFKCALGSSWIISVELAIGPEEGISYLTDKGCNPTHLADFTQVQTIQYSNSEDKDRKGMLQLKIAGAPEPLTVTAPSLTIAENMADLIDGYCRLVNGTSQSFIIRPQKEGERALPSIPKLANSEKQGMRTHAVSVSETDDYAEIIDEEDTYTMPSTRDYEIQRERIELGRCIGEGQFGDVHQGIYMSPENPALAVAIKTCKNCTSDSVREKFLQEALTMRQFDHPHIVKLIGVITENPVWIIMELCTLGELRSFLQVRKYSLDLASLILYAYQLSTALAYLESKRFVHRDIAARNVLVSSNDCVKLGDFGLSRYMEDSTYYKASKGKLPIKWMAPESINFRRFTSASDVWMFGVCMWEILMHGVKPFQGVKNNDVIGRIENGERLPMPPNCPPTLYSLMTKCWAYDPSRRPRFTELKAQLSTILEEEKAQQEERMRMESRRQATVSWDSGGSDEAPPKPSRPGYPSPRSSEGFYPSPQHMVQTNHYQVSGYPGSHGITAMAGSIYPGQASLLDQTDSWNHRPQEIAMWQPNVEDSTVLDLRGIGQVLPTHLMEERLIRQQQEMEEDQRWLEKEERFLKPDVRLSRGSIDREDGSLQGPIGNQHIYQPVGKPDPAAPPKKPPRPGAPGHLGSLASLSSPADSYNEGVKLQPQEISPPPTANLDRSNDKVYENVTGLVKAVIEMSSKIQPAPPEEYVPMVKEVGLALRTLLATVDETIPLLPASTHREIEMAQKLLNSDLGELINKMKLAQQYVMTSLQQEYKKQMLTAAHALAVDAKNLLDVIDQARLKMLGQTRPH
In assay [14] the test system is Fibrinogen (Alexa647-labelled). As to the kind of experiment: Alexa647-fibrinogen binding to printed small molecules – biochemical, small-molecule microarray, 635/667 nm fluorescence, artefact control for SMM control-protein annotation, profiling panel (AID 1131).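 Also: z-score merges 667 nm fluorescence with per-spot signal-to-noise over triplicate slides.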 Particulars: fibrinogen-A647 binding fluorescence, higher = more signal.
For assay [15], the target named is Follistatin (Homo sapiens) (UniProt P19883). As to the kind of experiment: FST protein binding to printed compounds – biochemical, small-molecule microarray, 635/667 nm fluorescence, primary screen (AID 1132). Particulars: 635 nm fluorescence, higher = more signal.
Follistatin (Homo sapiens), sequence (P19883 whole entry, looked up): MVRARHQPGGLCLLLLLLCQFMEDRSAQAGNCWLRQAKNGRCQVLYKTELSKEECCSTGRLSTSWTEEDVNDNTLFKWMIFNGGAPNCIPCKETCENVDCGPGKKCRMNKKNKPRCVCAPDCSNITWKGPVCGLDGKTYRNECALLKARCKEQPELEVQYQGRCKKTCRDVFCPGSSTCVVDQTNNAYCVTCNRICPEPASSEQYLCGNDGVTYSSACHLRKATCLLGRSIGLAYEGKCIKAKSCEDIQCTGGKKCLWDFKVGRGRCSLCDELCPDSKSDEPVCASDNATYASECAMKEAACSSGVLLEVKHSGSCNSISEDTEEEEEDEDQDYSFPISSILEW
The target of assay [16] is Fibroblast growth factor 2 (Homo sapiens) (UniProt P09038). As to the kind of experiment: basic fibroblast growth factor binding to printed compounds – biochemical, small-molecule microarray, 635/667 nm fluorescence, primary screen (AID 1133). Conditions: FGF2, fluorescence 635/667, higher = more signal.
Fibroblast growth factor 2 (Homo sapiens), sequence (P09038 whole entry, looked up): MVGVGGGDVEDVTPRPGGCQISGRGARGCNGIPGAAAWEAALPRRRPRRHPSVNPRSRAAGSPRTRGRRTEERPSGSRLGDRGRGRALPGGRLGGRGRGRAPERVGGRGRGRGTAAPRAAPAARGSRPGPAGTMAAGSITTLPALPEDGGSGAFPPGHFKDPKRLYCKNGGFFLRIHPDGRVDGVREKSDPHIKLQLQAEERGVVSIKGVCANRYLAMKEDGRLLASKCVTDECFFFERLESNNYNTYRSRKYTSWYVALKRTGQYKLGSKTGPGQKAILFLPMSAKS
Assay [17] is described as follows: JC-1 mitochondrial potential readout, lung cancer cells – cell-based, A549, JC-1 fluorescence, basal, 24 h, 100 nL, profiling panel (AID 1138).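 Also: A549 lung adenocarcinoma cells under basal conditions with no added stimulus; test concentration not given here.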 Conditions: higher = more signal.
Assay [18] concerns Lefty1. As to the kind of experiment: Lefty1 protein binding to printed compounds – biochemical, small-molecule microarray, 635/667 nm fluorescence, primary screen (AID 1139). Conditions: fluorescence 635/667, higher = more signal.
Assay [19] has as its system wheat germ agglutinin (Triticum aestivum), Alexa647-labelled. As to the kind of experiment: Alexa647-WGA lectin binding to printed small molecules – biochemical, small-molecule microarray, 635/667 nm fluorescence, artefact control for SMM control-protein annotation, profiling panel (AID 1140).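 Also: score merges 667 nm feature emission with signal to noise over triplicate slides.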 Particulars: WGA-A647 binding, 635 nm fluorescence, higher = more signal.
In assay [20] the target is Luciferin 4-monooxygenase (Photinus pyralis) (UniProt P08659). As to the kind of experiment: inhibition of purified Photinus pyralis luciferase – biochemical, luminescence, purified enzyme, 2006 set, primary screen (AID 1141).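 Also: cell-free assay with purified firefly luciferase at 100 ng per well in PBS; test concentration not given here.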 Particulars: purified firefly luciferase, SteadyGlo luminescence, 30 min; higher = more signal, called active from +8 up or from −8 down unless noted.
Luciferin 4-monooxygenase (Photinus pyralis), sequence (P08659 whole entry, looked up): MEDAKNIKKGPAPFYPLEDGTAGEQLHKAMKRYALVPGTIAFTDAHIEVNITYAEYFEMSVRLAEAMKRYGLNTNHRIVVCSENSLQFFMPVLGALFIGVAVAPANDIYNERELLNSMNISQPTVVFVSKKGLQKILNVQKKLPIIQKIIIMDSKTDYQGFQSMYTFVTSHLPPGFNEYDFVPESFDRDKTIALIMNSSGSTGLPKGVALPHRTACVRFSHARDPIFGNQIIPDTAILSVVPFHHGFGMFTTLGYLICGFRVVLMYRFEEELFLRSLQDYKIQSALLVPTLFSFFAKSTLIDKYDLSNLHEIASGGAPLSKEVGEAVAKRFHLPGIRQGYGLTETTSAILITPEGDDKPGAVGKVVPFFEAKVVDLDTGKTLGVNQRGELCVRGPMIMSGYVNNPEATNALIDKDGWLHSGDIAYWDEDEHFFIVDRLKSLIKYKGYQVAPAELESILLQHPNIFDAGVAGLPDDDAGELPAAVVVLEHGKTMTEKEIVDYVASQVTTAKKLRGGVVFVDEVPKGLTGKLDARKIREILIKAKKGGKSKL

Structures are written as SMILES. Where “and” joins values, the source holds several entries; their conditions need not be identical. Equal values may be shown once. Calls of active or inactive are those of the source.

Albumin (Bos taurus), sequence (P02769 whole entry, looked up): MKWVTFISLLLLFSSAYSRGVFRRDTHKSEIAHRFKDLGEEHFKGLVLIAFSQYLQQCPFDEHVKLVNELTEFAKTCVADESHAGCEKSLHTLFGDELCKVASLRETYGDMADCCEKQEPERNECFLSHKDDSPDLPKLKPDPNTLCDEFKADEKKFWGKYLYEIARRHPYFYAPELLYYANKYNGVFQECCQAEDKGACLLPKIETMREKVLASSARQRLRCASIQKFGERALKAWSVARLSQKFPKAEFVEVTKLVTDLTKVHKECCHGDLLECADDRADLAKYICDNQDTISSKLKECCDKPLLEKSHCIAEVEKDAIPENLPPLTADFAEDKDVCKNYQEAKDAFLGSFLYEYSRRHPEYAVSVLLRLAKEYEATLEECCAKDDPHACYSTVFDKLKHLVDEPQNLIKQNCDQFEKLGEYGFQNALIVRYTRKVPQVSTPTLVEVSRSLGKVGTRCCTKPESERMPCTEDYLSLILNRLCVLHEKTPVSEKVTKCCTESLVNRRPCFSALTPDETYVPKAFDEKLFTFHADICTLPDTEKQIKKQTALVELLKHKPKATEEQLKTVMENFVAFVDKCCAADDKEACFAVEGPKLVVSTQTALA

Regarding `CN1CCc2nc(CO)c(CO)cc2C1`, the composite z-score is 0.372 in assay [1]; 0.133 in assay [3]; -0.115 in assay [4]; 0.2 in [5]; 0.121 in assay [6]; -0.13 in [7]. The composite z-score is 0.132 in assay [8]; 0.476 in assay [9]; -0.446 in assay [10]; 1.08 in assay [11]; 0.635 in assay [12]; 0.11 in [13]. Further, the composite z-score in assay [14] is 0.291; in [15], 0.398; in [16], 0.576; in [18], 0.263; in [19], -0.0298. Further, in assay [2], the composite Z-score is 0.396 (inactive). Besides, the z-score is 1.02 in assay [17] and -0.529 (inactive) in [20].

For the compound `COC(=O)NCC=Cc1nc(CCC=CC(=O)O[C@H]2CC3CC(=O)O[C@@H](C=CCC(C)C)C[C@@H]4CC[C@H](C)[C@@H](C[C@@H](OC)C[C@H](C2)O3)O4)co1`, the composite z-score is -0.27 in [1]; -0.095 in [3]; -0.14 in assay [4]; -0.303 in [5]; -0.263 in [6]; 0.411 in assay [7]. For the same compound, the composite z-score is -1.03 in assay [8]; -0.647 in [9]; -1.63 in [10]; -0.106 in assay [11]; -1.42 in assay [12]; -0.422 in assay [13]. Further, the composite z-score is -1.2 in assay [14]; -0.822 in [15]; -0.43 in assay [16]; -0.422 in assay [18]; -0.777 in assay [19]. The composite Z-score in assay [2] is 0.0506 (inactive). Further, the z-score in assay [17] is 1.88; in [20], -0.0363 (inactive).

For the compound `COc1cc2c(cc1O)C(C)N(C)CC2` (stereo not given), the composite z-score was 0.122 in [1]; -0.0967 in assay [3]; -0.0877 in assay [4]; 0.545 in assay [5]; 0.594 in assay [6]; 0.209 in [7]. Moreover, the composite z-score in [8] was -1.24; in assay [9] it was -0.432; in assay [10], 0.519; in assay [11], -0.0259; in assay [12], -1.17; in assay [13], -0.45. Moreover, the composite z-score was -0.227 in assay [14]; -0.114 in [15]; 0.0683 in assay [16]; -0.692 in [18]; 0.0591 in [19]. The composite Z-score in assay [2] was 0.104 (inactive). The z-score in assay [17] is 0.599; in [20], -1.06 (inactive).

With `COC(=O)[C@H]1C(=O)c2ccccc2O[C@@](C(=O)OC)(c2ccccc2)[C@@H]1c1ccccc1`, the composite z-score was -0.764 in assay [1]; -0.27 in [3]; -0.125 in assay [4]; -0.466 in assay [5]; -0.583 in assay [6]; -0.129 in [7]. For the same compound, the composite z-score in [8] is -0.988; in assay [9] it was -0.0221; in [10], -0.0286; in assay [11] it was -0.34; in assay [12], -1.34; in assay [13], 0.0173. Further, the composite z-score in [14] was -1.75; in [15], -0.245; in assay [16], -0.105; in [18] it was -0.0506; in assay [19], -0.738. Further, in assay [2], the composite Z-score was 0.181 (inactive). In addition, the results for the z-score in assay [17] and in assay [20] were -0.778 and 0.164 (inactive), respectively.

Turning to `CC1N(P(=O)(c2ccccc2)c2ccccc2)CC(O)(c2ccccc2)CC12CC2` (stereo not given), the composite z-score in assay [1] was 0.728 and 0.608; in [3] it was -0.136 and 0.15; in assay [4] it was 0.148 and 0.256; in assay [5], 0.596 and 0.631; in assay [6], 3.25 and 2.52; in assay [7], 0.934 and 0.881. Besides, the composite z-score is 0.723 and -0.577 in [8]; -0.665 and -0.801 in [9]; -0.358 and -0.0278 in assay [10]; 1.12 and 1.33 in [11]; 0.773 and 0.537 in assay [12]; 1.39 and 0.264 in [13]. The composite z-score is -0.817 and 0.653 in [14]; -1.07 and -0.0739 in assay [15]; -1.02 and -0.642 in [16]; -1.48 and -1.47 in assay [18]; -0.322 and 0.637 in assay [19]. In addition, the composite Z-score in assay [2] is 0.311 (inactive) and 0.617 (inactive). Also, the z-score in [17] is 0.158 and 0.776; in assay [20], 2.42 (inactive) and 2.44 (inactive).

Consider `C=C(CC1(C(C)NP(=O)(c2ccccc2)c2ccccc2)CC1)c1ccccc1` (stereo not given), for which the composite z-score in [1] stood at 0.314; in [3], 0.143; in [4], 0.038; in assay [5], 0.596; in assay [6] it was 3.14; in [7] it was 0.425. Further, the composite z-score is 1.18 in [8]; -0.0819 in assay [9]; 0.711 in assay [10]; 2.95 in assay [11]; 1.25 in [12]; 0.788 in assay [13]. Also, the composite z-score in [14] is 0.94; in assay [15], 0.3; in assay [16], -0.34; in assay [18] it was 0.0368; in [19], 0.501. In addition, the composite Z-score in assay [2] is -0.589 (inactive). In addition, the z-score is -0.147 in assay [17] and 2.67 (inactive) in assay [20].
